Inconclusive results are not listed. Activity calls are given as the source filed them. Calls come from the whole dose curve; as a rule, active = well fitted cell-killing curve with a large enough effect in the repeat runs; inconclusive = weak or mixed curves, or effect the other way; inactive = no such curve, though single readings can be large or run the other way. Positions of bridges follow the written chain, without caps; N, C: chain ends. Non-standard residues stand in square brackets, D forms with d. Residues, ends and D or L forms follow the SMILES beside them. hArg = N=C(N)NCCCC[C@H](N)C(=O)O; Mpa = O=C(O)CCS
Assay: qHTS assay for identifying genotoxic compounds that show differential cytotoxicity against isogenic chicken DT40 cell lines with known DNA damage response pathways - Rev3 mutant cell line (AID 743014); note: nearly all actives have a fitted effect of over 55% in size
Conditions: chicken DT40 Rev3-/- viability, CellTiter-Glo, 40 h; series mostly up to 68.4 µM; activity, negative = cytotoxicity: at the top concentration
Description: National Center for Advancing Translational Sciences [NCATS]
NIH Chemical Genomics Center [NCGC]
U.S. Environmental Protection Agency [EPA]
National Institutes of Environmental Health Sciences [NIEHS]
National Toxicology Program [NTP]
U.S. Food and Drug Administration [FDA]
DNA repair pathways play a critical role in cellular homeostasis by repairing DNA damage induced by endogenous processes and xenobiotics. Isogenic chicken DT40 cell lines deficient in different DNA repair pathways can be used to identify genotoxic compounds and aid in characterizing the nature of the DNA damage induced. Two DNA repair-deficient cell lines with disrupted genes, Rad54/Ku70 or Rev3, were used to screen the Tox21 10K compound library. Possible genotoxicity was based on the presence of a significant increase in cytotoxicity in one or more of the DNA repair-deficient cell lines compared to that observed in the parental DNA repair-proficient cell line. CellTiter Glo viability assay (Promega, Madison, WI) was used to measure cell viability in these cells after compound treatment. This assay includes the data from the Rev3 mutant cell line.
Tox21 Assay Protocol Summary:
300 DT40 mutant cells in 5 uL/well were dispensed into white, solid-bottom 1536-well plates using a Multidrop Combi (ThermoFisher Scientific, Waltham, MA) dispenser. After the assay plates were incubated at 37 C/5% CO2 for approximately 0.5 hour, 23 nL of compounds dissolved in DMSO, positive controls or DMSO only was transferred into the assay plate by a pintool work station (Kalypsys, San Diego, CA). The assay plates were incubated at 37 C/5% CO2 for 40 hours. After 5 uL per well of CellTiter-Glo reagent was added into each well of the assay plates, the plates were incubated for 30 min at room temperature and the luminescence intensity of the plates was measured using a ViewLux (PerkinElmer, Shelton, CT) plate reader.
For `CC1=NN(c2ccc(S(=O)(=O)O)cc2)C(=O)C1`, the “activity, negative = cytotoxicity” value was 3.32% (inactive). With `O=C(Cl)c1ccccc1[N+](=O)[O-]` the “activity, negative = cytotoxicity” value was 0.385% [at 95 µM] (inactive). With `CCCCOCC(C)O` (stereo not given) the “activity, negative = cytotoxicity” value was 7.5% [at 95 µM] (inactive). With `NCCOCCN` the “activity, negative = cytotoxicity” value was 6.18% (inactive). For `CN1C[C@@H]2C[C@H]1CN2c1cc2c(cc1F)c(=O)c(C(=O)O)cn2C1CC1`, the Potency was 9.44 µM (active). With `CC(=O)O[C@H]1C[C@@H]2CC[C@@]1(C)C2(C)C` the “activity, negative = cytotoxicity” value was 0.0224% (inactive). With `CN1CCOC(c2ccccc2)c2ccccc2C1` (stereo not given) the “activity, negative = cytotoxicity” value was -10.1% [at 31.4 µM] (inactive). In the case of `O=C(CN1CCNCC1)NC1CCCCC1`, the “activity, negative = cytotoxicity” value is reported as 5.32% (inactive). For `CC(C)(CO)C(O)C(=O)NCCCO` (stereo not given), the “activity, negative = cytotoxicity” value was 8.31% (inactive). With `OC[C@H]1O[C@@H](O[C@@H]2[C@@H](CO)O[C@](O)(CO)[C@H]2O)[C@H](O)[C@@H](O)[C@H]1O` the “activity, negative = cytotoxicity” value was 0.308% (inactive). For `O=C1OCCO1`, the “activity, negative = cytotoxicity” value was 0.117% [at 95 µM] (inactive). For `C=CCCCCCCCCC(=O)OCCCC`, the “activity, negative = cytotoxicity” value was 0.543% (inactive). In the case of `Cn1c(=O)c2[nH]c(Br)nc2n(C)c1=O`, the “activity, negative = cytotoxicity” value is reported as 0.106% (inactive). In the case of `CC(S)C(C)S` (stereo not given), the “activity, negative = cytotoxicity” value is reported as -28.3% [at 95 µM] (inactive). For `Cc1c(Cl)cccc1Cl`, the “activity, negative = cytotoxicity” value was -14.7% (inactive). In the case of `CCCCOC(=O)[C@H](C)O`, the “activity, negative = cytotoxicity” value is reported as 13.1% (inactive). For `c1ccc(-c2nn[nH]n2)cc1`, the “activity, negative = cytotoxicity” value was -7.43% (inactive). For `OCC1CCC(CO)CC1` (stereo not given), the “activity, negative = cytotoxicity” value was -2.07% [at 95 µM] (inactive). In the case of `C/C=C(\C)C(C)=O`, the “activity, negative = cytotoxicity” value is reported as -14.7% (inactive). With `C=CC(=O)OCC1CCCO1` (stereo not given) the “activity, negative = cytotoxicity” value was -9.6% (inactive). In the case of `CCn1cc(C(=O)O)c(=O)c2cnc(N3CCCC3)nc21`, the “activity, negative = cytotoxicity” value is reported as 16.1% [at 31.4 µM] (inactive). For `COC(C)(OC)OC`, the “activity, negative = cytotoxicity” value was -2.06% (inactive). With `CC(=O)OC(C)=O` the “activity, negative = cytotoxicity” value was 6.36% [at 95 µM] (inactive). For `CC(=O)C1C(=O)C=C(C)OC1=O` (stereo not given), the “activity, negative = cytotoxicity” value was -1.22% (inactive). With `OC[C@@H](O)C(O)[C@@H](O)CO` (stereo not given in full) the “activity, negative = cytotoxicity” value was 0.339% [at 95 µM] (inactive). In the case of `CC(C)C1OCCN1CCOC(=O)NCCCCCCNC(=O)OCCN1CCOC1C(C)C` (stereo not given), the “activity, negative = cytotoxicity” value is reported as -11.2% (inactive). In the case of `C=C(C)[C@@H]1CC=C(C)CC1`, the Potency is reported as 68.6 µM (active). For `O=C1c2ccccc2C(=O)c2cc(Cl)ccc21`, the activity, negative = cytotoxicity was 3.55% [at 8.53 µM] (inactive). With `CCCSSCCC` the “activity, negative = cytotoxicity” value was 3.13% (inactive). For `c1ccc2c(CC3=NCCN3)cccc2c1`, the Potency was “inactive”. With `Cc1c(NC(=O)c2cccnc2)c(=O)n(-c2ccccc2)n1C` the “activity, negative = cytotoxicity” value was 9.79% [at 31.4 µM] (inactive). In the case of `NC(=O)[C@@H]1CSSCCC(=O)N[C@@H](CCCCN=C(N)N)C(=O)NCC(=O)N[C@@H](CC(=O)O)C(=O)N[C@@H](Cc2c[nH]c3ccccc23)C(=O)N2CCC[C@H]2C(=O)N1` ([Mpa][hArg]GDWPC-NH2; disulfide 1-7), the “activity, negative = cytotoxicity” value is reported as 17.2% (inactive). For `CC(=O)c1cc(C)oc1C`, the “activity, negative = cytotoxicity” value was -0.348% [at 95 µM] (inactive). For `CC1(C)O[C@H]2CC(=O)OC[C@]23[C@H]2CC[C@@]4(C)[C@H](c5ccoc5)OC(=O)[C@H]5O[C@]54[C@]2(C)C(=O)C[C@@H]13`, the “activity, negative = cytotoxicity” value was 7.63% (inactive). With `CCC(=O)CC` the “activity, negative = cytotoxicity” value was 2.83% (inactive). In the case of `[O]=[Mo](=[O])=[O]`, the “activity, negative = cytotoxicity” value is reported as 7.94% [at 31.4 µM] (inactive). For `CCC(C)C(C)=O` (stereo not given), the “activity, negative = cytotoxicity” value was 5.58% (inactive). For `Cc1cc(C)c(C(=O)O)c(C)c1`, the “activity, negative = cytotoxicity” value was 17.3% (inactive). In the case of `CCOc1cccc(N)c1`, the “activity, negative = cytotoxicity” value is reported as 2.97% (inactive). In the case of `O=Cc1cc2ccccc2o1`, the “activity, negative = cytotoxicity” value is reported as -1.02% (inactive).

— PubChem BioAssay (Tox21)
% is set by controls: 0 for no effect and ±100 for the full control effect; potency is the fitted concentration of half-maximal effect.
